Hit rate of the full screen: of about 3,200 compounds, about 2,600 (81%) were called active.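 How the source made its calls: active means activation above the all-compound mean plus 3 SD, ignoring values outside control-based bounds (cut at about 4.8% in these data); inactive means the rest.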 So high a share suggests a set chosen from earlier hits. Not all results are given here.

This assay can be described thus: EDANS-DABCYL substrate optical interference, artefact control for kallikrein-7 zymogen activator project, biochemical, fluorescence intensity, high throughput (AID 686952).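 Further: value is the 4 h activation minus the activation read at time zero.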 Conditions: no enzyme, 4 h, at 7 µM, active compounds read high.
For `CCOC(=O)c1c(N)n(CCN2CCOCC2)c2nc3ccccc3nc12`, the activation was 31.4% (active).
The same measure for `Cc1nc2ccc(N3CCN(C)CC3)cc2nc1C`: 13.9% (active); for `COc1cccc(-c2nc3ccc(N4CCN(C)CC4)cc3[nH]2)c1`: 65.7% (active); for `CCOc1ccc(-c2cc(C)[n+](CCN(CC)CC)c(-c3ccc(OCC)cc3)c2)cc1`: 37.3% (active).

For the origin of these results see PubChem BioAssay AID686952 (The Scripps Research Institute Molecular Screening Center, 2013).
